{"source": "PubChem BioAssay", "key": {"[1]": {"assay": "growth inhibition of DIPG glioma cells, dose response, cell-based, SU-DIPG-XIII, MIPE4.0, CellTiter-Glo, qHTS (AID 1347061; cut-off not given, nearly all actives have AC50 up to about 37 µM;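 note: cells exposed to compound for 48 hours before readout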)", "conditions": "SU-DIPG-XIII viability, CellTiter-Glo ATP luminescence"}, "[2]": {"assay": "growth inhibition of DIPG glioma cells, dose response, cell-based, JHH-DIPG-1, MIPE4.0, CellTiter-Glo, qHTS (AID 1347062; cut-off not given, nearly all actives have AC50 up to about 27 µM;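 for AC50: cells exposed to compound for two days before readout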)", "conditions": "JHH-DIPG-1 viability, CellTiter-Glo ATP luminescence"}, "[3]": {"assay": "growth inhibition of DIPG glioma cells, dose response, cell-based, SU-DIPG-IV, MIPE4.0, CellTiter-Glo, qHTS (AID 1347063);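 note: compound exposure lasted 48 hours before the viability readout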", "conditions": "SU-DIPG-IV viability, CellTiter-Glo ATP luminescence"}, "[4]": {"assay": "SU-DIPG-VI glioma cell viability, MIPE4.0 library, CellTiter-Glo luminescence, qHTS (AID 1347066);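 note: cells exposed to compound for 48 hours before readout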", "conditions": "CellTiter-Glo ATP luminescence"}, "[5]": {"assay": "reducers of polyQ inclusions in PC12 cells, cell-based, NGF-treated PC12, GFPQ80 (AID 1614);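 note: lower means fewer inclusions and 0 means no inclusions at all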", "conditions": "PC12 NGF-treated GFP-polyQ80 inclusion reduction"}, "[6]": {"test_system": "Hepatitis C virus NS3 helicase", "assay": "HCV NS3 helicase inhibitors, primary screen, biochemical, fluorescence polarization, LOPAC1280 library (AID 687035; in the data active = inhibition above about 37%)", "conditions": "Purified HCV NS3 helicase, Cy5-dT15 ssDNA binding fluorescence polarization; stronger effect = higher value; concentration not given here"}, "[7]": {"assay": "Cy5 fluorescence quenching or enhancement artefacts, artefact control for HCV NS3 helicase inhibitor project, biochemical, LOPAC1280 (AID 687037; call rule not given here)", "conditions": "Cy5-DNA-NS3h complex fluorescence interference counterscreen"}, "[8]": {"assay": "phospholipid biosynthesis inhibitors in animal cells, primary screen, cell-based, LOPAC library, screen 4 (AID 1347384; call rule not given here)", "conditions": "phospholipid biosynthesis inhibition screen, at 10 µM"}, "[9]": {"target": "ATP-dependent translocase ABCB1 (Homo sapiens) (UniProt P08183)", "sequence (P08183 whole entry, looked up)": "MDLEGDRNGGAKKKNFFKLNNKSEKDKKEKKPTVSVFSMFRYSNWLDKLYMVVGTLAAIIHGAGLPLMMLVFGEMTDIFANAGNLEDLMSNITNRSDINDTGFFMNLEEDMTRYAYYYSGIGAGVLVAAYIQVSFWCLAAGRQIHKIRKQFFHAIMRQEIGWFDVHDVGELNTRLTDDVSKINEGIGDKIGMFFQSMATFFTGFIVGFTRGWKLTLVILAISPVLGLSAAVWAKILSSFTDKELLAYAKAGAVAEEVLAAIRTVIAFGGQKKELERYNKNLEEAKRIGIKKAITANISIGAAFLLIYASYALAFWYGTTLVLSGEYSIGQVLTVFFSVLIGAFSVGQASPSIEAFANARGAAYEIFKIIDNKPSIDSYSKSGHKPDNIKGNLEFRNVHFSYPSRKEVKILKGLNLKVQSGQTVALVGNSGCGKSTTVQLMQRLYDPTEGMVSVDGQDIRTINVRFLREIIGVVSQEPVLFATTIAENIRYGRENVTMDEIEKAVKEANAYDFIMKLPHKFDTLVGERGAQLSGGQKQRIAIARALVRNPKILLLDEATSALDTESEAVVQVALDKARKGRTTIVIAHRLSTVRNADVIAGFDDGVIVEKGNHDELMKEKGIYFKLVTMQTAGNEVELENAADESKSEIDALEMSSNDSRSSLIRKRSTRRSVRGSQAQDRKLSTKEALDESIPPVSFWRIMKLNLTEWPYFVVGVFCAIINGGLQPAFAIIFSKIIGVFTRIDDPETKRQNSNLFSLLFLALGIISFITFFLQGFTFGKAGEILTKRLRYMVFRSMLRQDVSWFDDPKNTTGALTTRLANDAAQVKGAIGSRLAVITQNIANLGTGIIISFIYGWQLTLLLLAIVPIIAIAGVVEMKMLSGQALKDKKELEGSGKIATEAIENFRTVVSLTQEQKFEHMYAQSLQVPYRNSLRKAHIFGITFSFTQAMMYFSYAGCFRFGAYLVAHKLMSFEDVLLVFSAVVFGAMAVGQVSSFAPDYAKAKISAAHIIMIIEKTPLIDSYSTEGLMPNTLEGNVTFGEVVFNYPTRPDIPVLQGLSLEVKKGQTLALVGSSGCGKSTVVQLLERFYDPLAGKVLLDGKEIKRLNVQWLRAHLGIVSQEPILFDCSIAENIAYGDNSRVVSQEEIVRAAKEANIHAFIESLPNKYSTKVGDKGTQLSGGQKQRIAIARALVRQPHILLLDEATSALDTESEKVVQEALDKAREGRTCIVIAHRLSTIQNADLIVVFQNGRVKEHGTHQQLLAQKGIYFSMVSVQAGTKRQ", "assay": "MDR1 (ABCB1) efflux transporter inhibition, cell-based (AID 377; in the data active = fluorescence slope change above about 50%)", "conditions": "MDR1-expressing cells, fluorescent substrate accumulation slope; stronger effect = higher value; concentration not given here"}, "[10]": {"assay": "circadian clock period modulators, cell-based, LOPAC library, luminescence reporter (AID 2774; call rule not given here;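 note: values are relative to mean of DMSO wells on each plate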)", "conditions": "circadian reporter cells, at 7 µM, actives lie on both sides"}, "[11]": {"assay": "JHH-DIPG-1 glioma cell viability, MIPE5.0 library, CellTiter-Glo luminescence, qHTS (AID 1347067; cut-off not given, nearly all actives have AC50 up to about 26 µM;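 note: cells exposed to compound for 48 hours before readout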)", "conditions": "JHH-DIPG-1 glioma viability, CellTiter-Glo ATP luminescence"}, "[12]": {"assay": "SU-DIPG-XXV glioma cell viability, MIPE5.0 library, qHTS (AID 1347068; cut-off not given, nearly all actives have IC50 up to about 30 µM)"}, "[13]": {"assay": "growth inhibition of DIPG glioma cells, dose response, cell-based, SU-DIPG-XVII, MIPE5.0, CellTiter-Glo, qHTS (AID 1347060; cut-off not given, nearly all actives have AC50 up to about 26 µM;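 for AC50: cells exposed to compound for 48 hours before viability readout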)", "conditions": "SU-DIPG-XVII viability, CellTiter-Glo ATP luminescence"}}, "note": "Records with an inconclusive call do not appear. The source made the active and inactive calls. Unless noted, no cut-off is given here; in the data, nearly all actives have AC50 up to about 30 µM."}
{"smiles": "NC(=O)N1c2ccccc2CC(=O)c2ccccc21", "values": [{"measurement": "outcome", "setting": "[1]", "result": "inactive"}, {"measurement": "outcome", "setting": "[2]", "result": "inactive"}, {"measurement": "outcome", "setting": "[3]", "result": "inactive"}, {"measurement": "outcome", "setting": "[4]", "result": "inactive"}]}
{"smiles": "Cc1cn([C@H]2C[C@H](N=[N+]=[N-])[C@@H](CO)O2)c(=O)[nH]c1=O", "values": [{"measurement": "inclusion score", "setting": "[5]", "result": 2}, {"measurement": "outcome", "setting": "[3]", "result": "inactive"}, {"measurement": "outcome", "setting": "[4]", "result": "inactive"}]}
{"smiles": "COc1cc2nc(N(C)CCCNC(=O)C3CCCO3)nc(N)c2cc1OC", "note": "(stereo not given)", "values": [{"measurement": "inhibition", "setting": "[6]", "result": "-3% (inactive)"}, {"measurement": "fluorescence ratio (interference)", "setting": "[7]", "result": "1 (inactive)"}, {"measurement": "outcome", "setting": "[1]", "result": "inactive"}, {"measurement": "outcome", "setting": "[2]", "result": "inactive"}, {"measurement": "outcome", "setting": "[4]", "result": "inactive"}, {"measurement": "outcome", "setting": "[8]", "result": "inactive"}]}
{"smiles": "CN(C)CCc1c[nH]c2ccc(C[C@H]3COC(=O)N3)cc12", "values": [{"measurement": "outcome", "setting": "[1]", "result": "inactive"}, {"measurement": "outcome", "setting": "[2]", "result": "inactive"}, {"measurement": "outcome", "setting": "[3]", "result": "inactive"}, {"measurement": "outcome", "setting": "[4]", "result": "inactive"}]}
{"smiles": "NS(=O)(=O)c1cc2c(cc1C(F)(F)F)NC(Cc1ccccc1)NS2(=O)=O", "note": "(stereo not given)", "values": [{"measurement": "fluorescence slope change", "setting": "[9]", "result": "16.6% (inactive)"}, {"measurement": "inclusion score", "setting": "[5]", "result": 2}]}
{"smiles": "COc1ccc(OC)c(C(O)CNC(=O)CN)c1", "note": "(stereo not given)", "values": [{"measurement": "fluorescence slope change", "setting": "[9]", "result": "79.4% (active)"}, {"measurement": "inclusion score", "setting": "[5]", "result": 2}]}
{"smiles": "CO[C@@]1(NC(=O)Cc2cccs2)C(=O)N2C(C(=O)O)=C(COC(N)=O)CS[C@@H]21", "values": [{"measurement": "fluorescence slope change", "setting": "[9]", "result": "94% (active)"}, {"measurement": "inclusion score", "setting": "[5]", "result": 2}]}
{"smiles": "CC(C)(C)NCC(O)COc1cccc2c1C[C@H](O)[C@H](O)C2", "note": "(stereo not given in full)", "values": [{"measurement": "fluorescence slope change", "setting": "[9]", "result": "55.3% (active)"}, {"measurement": "inclusion score", "setting": "[5]", "result": 2}]}
{"smiles": "NC(=O)c1cnccn1", "values": [{"measurement": "fluorescence slope change", "setting": "[9]", "result": "13.7% (inactive)"}, {"measurement": "inclusion score", "setting": "[5]", "result": 2}, {"measurement": "period change", "setting": "[10]", "result": "0 h (inactive)"}, {"measurement": "inhibition", "setting": "[6]", "result": "1% (inactive)"}, {"measurement": "fluorescence ratio (interference)", "setting": "[7]", "result": "1 (inactive)"}, {"measurement": "AC50", "setting": "[1]", "result": "18.7 µM (active)"}, {"measurement": "outcome", "setting": "[2]", "result": "inactive"}, {"measurement": "outcome", "setting": "[3]", "result": "inactive"}, {"measurement": "outcome", "setting": "[11]", "result": "inactive"}, {"measurement": "outcome", "setting": "[12]", "result": "inactive"}, {"measurement": "outcome", "setting": "[8]", "result": "inactive"}]}
{"smiles": "Nc1ncn([C@@H]2O[C@H](CO)[C@@H](O)[C@H]2O)c(=O)n1", "values": [{"measurement": "period change", "setting": "[10]", "result": "0.105 h (inactive)"}, {"measurement": "inhibition", "setting": "[6]", "result": "-1% (inactive)"}, {"measurement": "fluorescence ratio (interference)", "setting": "[7]", "result": "0.9 (inactive)"}, {"measurement": "AC50", "setting": "[13]", "result": "1.48 µM (active)"}, {"measurement": "AC50", "setting": "[2]", "result": "2.96 µM (active)"}, {"measurement": "AC50", "setting": "[3]", "result": "0.935 µM (active)"}, {"measurement": "AC50", "setting": "[11]", "result": "7.42 µM (active)"}, {"measurement": "outcome", "setting": "[8]", "result": "inactive"}]}
{"smiles": "OCCN1CCN(CCCN2c3ccccc3Sc3ccc(C(F)(F)F)cc32)CC1", "values": [{"measurement": "fluorescence slope change", "setting": "[9]", "result": "91.3% (active)"}, {"measurement": "period change", "setting": "[10]", "result": "0.01 h (inactive)"}, {"measurement": "inhibition", "setting": "[6]", "result": "-2% (inactive)"}, {"measurement": "fluorescence ratio (interference)", "setting": "[7]", "result": "0.9 (inactive)"}, {"measurement": "AC50", "setting": "[13]", "result": "10.5 µM (active)"}, {"measurement": "AC50", "setting": "[3]", "result": "18.7 µM (active)"}, {"measurement": "AC50", "setting": "[11]", "result": "3.72 µM (active)"}, {"measurement": "outcome", "setting": "[8]", "result": "inactive"}]}
{"smiles": "Cc1ncc([N+](=O)[O-])n1CC(C)O", "note": "(stereo not given)", "values": [{"measurement": "outcome", "setting": "[13]", "result": "inactive"}, {"measurement": "outcome", "setting": "[2]", "result": "inactive"}, {"measurement": "outcome", "setting": "[3]", "result": "inactive"}, {"measurement": "outcome", "setting": "[4]", "result": "inactive"}, {"measurement": "outcome", "setting": "[11]", "result": "inactive"}, {"measurement": "outcome", "setting": "[12]", "result": "inactive"}]}
{"smiles": "Cc1ccc(-c2cc(C(F)(F)F)nn2-c2ccc(S(N)(=O)=O)cc2)cc1", "values": [{"measurement": "outcome", "setting": "[2]", "result": "inactive"}, {"measurement": "outcome", "setting": "[3]", "result": "inactive"}, {"measurement": "AC50", "setting": "[11]", "result": "10.5 µM (active)"}, {"measurement": "outcome", "setting": "[12]", "result": "inactive"}, {"measurement": "outcome", "setting": "[8]", "result": "inactive"}]}
{"smiles": "O=C1C(CCS(=O)c2ccccc2)C(=O)N(c2ccccc2)N1c1ccccc1", "note": "(stereo not given)", "values": [{"measurement": "fluorescence slope change", "setting": "[9]", "result": "61.4% (active)"}, {"measurement": "inclusion score", "setting": "[5]", "result": 1.5}]}
